Experimental data published in PubChem BioAssay (NCI).
This is part of a sample that, as a whole, favours compounds with a hit. Of some 79,000 tested, about 15% had one in any assay. Rule as the data show it: active = growth inhibition above about 70%; inactive = the rest.

How the values were obtained:
[1] = NCI Yeast Anticancer Drug Screen. Data for the rad50 strain (AID 155);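 also: 0% = growth of vehicle-only cultures of the same strain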; conditions: S. cerevisiae rad50 strain growth inhibition; at 50.0 µM; hits give high values
Method in brief: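 Inhibition values express reduced yeast growth in compound-treated cultures relative to vehicle-treated controls.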

[2] = NCI Yeast Anticancer Drug Screen. Data for the mec2-1 strain (AID 157); conditions: S. cerevisiae mec2-1 strain, at 50.0 µM, hits give high values
Method in brief: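 Yeast mec2-1 mutant treated with compound. Readout: growth inhibition vs vehicle controls.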

[3] = NCI Yeast Anticancer Drug Screen. Data for the sgs1 mgt1 strain (AID 161);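 also: 0% = growth of cultures given vehicle only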; conditions: S. cerevisiae sgs1 mgt1 strain, at 50.0 µM, hits give high values
Method in brief: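 Inhibition of yeast growth, normalised to vehicle-treated controls, is reported for a strain bearing genetic alterations in DNA damage repair.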

[4] = NCI Yeast Anticancer Drug Screen. Data for the cln2 rad14 strain (AID 165);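 also: 0% = growth equal to vehicle treated cultures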; conditions: S. cerevisiae cln2 rad14 strain, at 50.0 µM, hits give high values
Method in brief: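 cln2 rad14 yeast strain; compound exposure; growth inhibition read vs vehicle controls.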

[5] = NCI Yeast Anticancer Drug Screen. Data for the bub3 strain (AID 167); conditions: S. cerevisiae bub3 mutant strain, at 50.0 µM, hits give high values
Method in brief: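 Steps: expose the mutant yeast strain to compound; grow alongside vehicle-treated cultures; measure growth; express inhibition against the vehicle cultures.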

[6] = NCI Yeast Anticancer Drug Screen. Data for the mlh1 rad18 strain (AID 175); conditions: S. cerevisiae mlh1 rad18 strain growth inhibition; at 50.0 µM; hits give high values
Method in brief: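 Yeast w/ defined DNA-repair lesions; compound exposure; growth vs vehicle controls → % inhibition.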

Measured: growth inhibition

CCSC(COC(C)=O)(SCC)C(OC(C)=O)C(OC(C)=O)C(COC(C)=O)OC(C)=O (centres undefined)
inactive: [1] 10.9% | [2] 6.55% | [3] -9% | [4] -6.3% | [5] -2.6% | [6] 14.4%

Oc1ccc(N=Nc2ccccc2)c(O)c1
inactive: [1] 54% | [2] 29.1% | [3] 43.5% | [4] -18.9% | [5] 46% | [6] 64%

CCC(OC(=O)Nc1ccc(S(=O)(=O)NC2CCCCC2)cc1)c1ccco1 (centres undefined)
inactive: [1] 26.9% | [2] 3.65% | [3] 26.8% | [4] 10.8% | [5] 5.65% | [6] 4.15%

COc1ccc(NC(=S)N=Nc2c(O)[nH]c3ccccc23)cc1
inactive: [1] -43.2% | [2] -50% | [3] -33.9% | [4] -13.8% | [5] -41.4% | [6] -30.6%

O=S1(=O)C=C(N2CCCCC2)c2ccccc21
inactive: [1] 2.65% | [2] 2.05% | [3] -4% | [4] -13.3% | [5] -52% | [6] 11.8%

CCOC(=O)Nc1cc(Nc2ccc(Cl)cc2)c2nc(-c3ccc(Cl)cc3)c(-c3ccc(Cl)cc3)nc2n1
inactive: [1] 44.7% | [2] -0.9% | [3] 36.1% | [4] 20.9% | [5] -0.75% | [6] 8.8%

COc1cc(O)c(C(C)=O)c2c1C=CC(C)(C)O2
inactive: [1] -4.95% | [2] -47.1% | [3] -19.9% | [4] -16.8% | [5] -13.8% | [6] -14.7%

C=CC(=N)N
inactive: [1] 12.3% | [2] 2.4% | [3] -5% | [4] 8.45% | [5] 6.6% | [6] 7.6%

COC(=O)N/N=C/c1ccc(NC(C)=O)cc1
inactive: [1] 7.8% | [2] 0% | [3] -13.8% | [4] -75.6% | [5] -4.95% | [6] -5%

CCCN(CCC)S(=O)(=O)c1ccc(NC(=O)Oc2cc(C)ccc2C(C)C)cc1
inactive: [1] 32.5% | [2] 1.75% | [3] 24.2% | [4] 21.5% | [5] -5.25% | [6] 14.8%

Cc1cccc(C2=N/C(=C\c3c(O)ccc4ccccc34)C2=O)c1
inactive: [1] 6.55% | [2] 7.1% | [3] 0.9% | [4] 6.55% | [5] 10.9% | [6] -6.65%

O=C1c2cn[nH]c2N=C(Nc2ccccc2)C1N=Cc1ccc([N+](=O)[O-])cc1 (centres undefined)
inactive: [1] -32.6% | [2] -45.2% | [3] -13.8% | [4] 12.5% | [5] -24.3% | [6] -17.9%

C[C@@]12C[C@@H](c3ccccc3O1)N1CCCSC1=N2
inactive: [1] 20.2% | [2] -16% | [3] 4.6% | [4] 32.8% | [5] -9.8% | [6] 12.4%

COCCC(N)C(=O)O (centres undefined)
inactive: [1] 6% | [2] -13.3% | [3] -15% | [4] -22.8% | [5] -11.6% | [6] 2.65%

Cc1ccc(S(=O)(=O)OC2CCC(C(C)(C)C)C(Cl)C2)cc1 (centres undefined)
inactive: [1] -8% | [2] 8.3% | [3] 3.2% | [4] 9.55% | [5] 3.35% | [6] -6.75%

CNC(=O)OCCC(OC(=O)NC)C1CCC2C3CCC4CC(OC(=O)c5ccccc5)CCC4(C)C3CCC12C (centres undefined)
inactive: [1] 37% | [2] 1.7% | [3] 4.9% | [4] 23.3% | [5] -4% | [6] 8.8%

O=C1c2ccccc2C(=O)N1CCOCCOCCN1C(=O)c2ccccc2C1=O
inactive: [1] -8.15% | [2] -6% | [3] -17% | [4] -20.7% | [5] -2.7% | [6] 20.4%

C=C[C+](CCCC)C(=O)[O-]
inactive: [1] -20.2% | [2] -24.1% | [3] -11.1% | [4] -19.8% | [5] -12.8% | [6] -34.9%

O=C(CCl)N1CCC(CC2(c3cc4ccccc4[nH]3)OCCO2)CC1
inactive: [1] -0.95% | [2] 15.2% | [3] 29.9% | [4] -5.05% | [5] 10.1% | [6] 1.15%

CC(C)[O-].CC(C)[O-].O=c1cccccc1[O-].O=c1cccccc1[O-].[Ti+4]
inactive: [1] -13.2% | [2] 0.9% | [3] 14.2% | [4] 10.8% | [5] -1.5% | [6] 22.4%

Nc1nc(-c2ccccc2)c(N=Nc2ccc([N+](=O)[O-])cc2Cl)s1
inactive: [1] -4.7% | [2] 2.55% | [3] 4.4% | [4] -13.1% | [5] -11.5% | [6] 3.6%

CCOC(=O)C(NC(=O)Cc1ccccc1)C1NC(C(=O)O)CS1 (centres undefined)
inactive: [1] 19.9% | [2] 1.8% | [3] 3.2% | [4] -14.8% | [5] -1.05% | [6] -13.8%

COc1ccc(C2OC3=C(Nc4ccc(Cl)cc4N3)C2=O)c(OC)c1 (centres undefined)
inactive: [1] -9.1% | [2] -30.9% | [3] -28.1% | [4] -29.9% | [5] -42.2% | [6] -28.8%

O=C(Nc1ccn(CCOC(=O)c2ccccc2)c(=O)n1)c1ccccc1
inactive: [1] -9.4% | [2] -21.3% | [3] 22.8% | [4] 14.6% | [5] 23.7% | [6] 47.6%

O=C(Nc1cccc(F)c1)Oc1ccc(OCc2ccccc2)cc1
inactive: [1] 3.8% | [2] 6.6% | [3] 9.9% | [4] 8.7% | [5] 17.9% | [6] 16%

O=C(c1cccc(C(=O)N(c2ccccc2)C2CCCCC2)c1)N(c1ccccc1)C1CCCCC1
inactive: [1] -2.65% | [2] -6.35% | [3] -1.55% | [4] -6.65% | [5] -1.3% | [6] -27.9%

CCN(CC)CC1c2ccccc2C(CNc2ccccc2)N1C (centres undefined)
inactive: [1] 4.5% | [2] 29.4% | [3] -10.1% | [4] 14.2% | [5] 5.65% | [6] 7.65%

Nc1ccc2c(c1)Cc1cc(O)ccc1-2
inactive: [1] 19.1% | [2] -8.75% | [3] 1.45% | [4] 6.3% | [5] 9.9% | [6] 4.35%

C/C(=N\N=C(/C)c1ccc(O)cc1O)c1ccc(O)cc1O
inactive: [1] 13.7% | [2] 12.7% | [3] -3.5% | [4] 6.15% | [5] 6.75% | [6] -3.35%

CC(=O)NC(Cc1cc(I)c(OC(C)=O)c(I)c1)C(=O)O (centres undefined)
inactive: [1] -4.85% | [2] -16.8% | [3] 3.45% | [4] 6% | [5] 12.4% | [6] -0.6%

CC1COC(C(=O)O)(c2ccccc2)O1 (centres undefined)
inactive: [1] -1.05% | [2] -3.55% | [3] -2.1% | [4] -17.6% | [5] -0.35% | [6] 6.7%

Cc1cccc(Cc2ccccc2C(=O)c2ccccc2)c1C
inactive: [1] 5.75% | [2] -6.75% | [3] -5.5% | [4] -19.2% | [5] 7.4% | [6] -17.1%

O=C1c2ccccc2CCC12OC2c1ccncc1 (centres undefined)
inactive: [1] 12.1% | [2] 27.1% | [3] 25% | [4] 6.75% | [5] 39.4% | [6] 29.6%

C[N+](C)(C)CC(=O)N/N=C(/Cc1cc(=O)oc2cc(O)ccc12)C(=O)Nc1ccc(Cl)cc1
inactive: [1] 7.35% | [2] -2.45% | [3] -11.3% | [4] -15.7% | [5] -19.8% | [6] -10.8%

NCCCn1cnc2c(N)ncnc21
inactive: [1] 8.95% | [2] -1.55% | [3] -4.55% | [4] -18.6% | [5] -16.4% | [6] 0.65%

O=Cc1ccccc1[N+](=O)[O-]
inactive: [1] 18.9% | [2] -8.35% | [3] 15% | [4] 14.2% | [5] 6.75% | [6] 17.9%

CC[n+]1ccnc2ccccc21
inactive: [1] -11.6% | [2] -8% | [3] -1.35% | [4] -7.9% | [5] 11.6% | [6] 14%

COC(=O)N/N=C(/C)c1ccco1
inactive: [1] 8.75% | [2] 27.9% | [3] 3.55% | [4] 1.55% | [5] 14.8% | [6] 16.2%

Cc1csnn1
inactive: [1] -12.7% | [2] -17.9% | [3] 8.5% | [4] -1.4% | [5] -1.6% | [6] -21.6%
